Bioassay records (PubChem)
The list is not random: actives were taken first. Their share in the collection is about 18%.
DT40 TDP1 no CPT: qHTS for Inhibitors of human tyrosyl-DNA phosphodiesterase 1 (TDP1): qHTS in cells in absence of CPT | DT40 Tdp1-/- hTDP1 cells, no CPT, ATP luminescence, 48 h | Potency, µM (titrated, usually from 46.2 µM), without a hit: top-dose activity change, negative = growth inhibition, most hits filed as inhibitors | actives 15% (n = 420,000); further: potency means the concentration at half of the fitted maximal effect; nearly all actives have a fitted effect of over 55% in size
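Camptothecin absent (DMSO only). Human TDP1-complemented DT40 knockout cells, 400 cells/well, 37 °C for minimum 48 hr; ATP measured via CellTiter-Glo, 30 min dark incubation, luminescence.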
DT40 TDP1 CPT: growth inhibition of DT40 Tdp1-/-;hTDP1 cells with camptothecin (screen for TDP1 inhibitors); actives 12% (n = 420,000); Potency, µM (top dose mostly 46.2 µM), inactives show top-dose activity change, negative = growth inhibition, hits mostly inhibitors; chicken DT40 Tdp1-/-;hTDP1 cells + 20 nM CPT, ATP luminescence, 48 h; further: potency means the concentration at half of the fitted maximal effect; nearly all actives have a fitted effect of over 55% in size
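Chicken DT40 Tdp1-/- cells complemented with human TDP1, 400 cells/well, exposed to compounds plus 20 nM camptothecin for at least 48 h at 37 C; viability read as ATP content by CellTiter-Glo luminescence.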
VP16 counter: counter-screen for ROR gamma inhibitors: Gal4-VP16 reporter | Drosophila S2 Gal4-VP16 UAS-luciferase, luminescence, 20 h | Potency, µM (doses to about 53.6 µM), inactives show at the top dose activity, negative = inhibition, actives largely listed as inhibitors | actives 3.5% (n = 310,000) | AID 2546;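 further: Gal4-VP16 expression switched on by copper sulfate through the metallothionein promoter; potency means the concentration at half of the fitted maximal effect; nearly all actives have a fitted effect of over 50% in size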
RORg inh: blocks mouse ROR gamma transcriptional activity; Drosophila S2 Gal4-RORgamma UAS-luciferase reporter, 20 h; Potency, µM (series often up to 53.6 µM), without a hit: at the highest dose activity change, negative = inhibition, hits mostly inhibitors; P51450; AID 2551; actives 5.4% (n = 310,000); further: potency means the concentration at half of the fitted maximal effect; nearly all actives have a fitted effect of over 60% in size
Target sequence (P51450 whole entry, looked up, the tested form may be a part): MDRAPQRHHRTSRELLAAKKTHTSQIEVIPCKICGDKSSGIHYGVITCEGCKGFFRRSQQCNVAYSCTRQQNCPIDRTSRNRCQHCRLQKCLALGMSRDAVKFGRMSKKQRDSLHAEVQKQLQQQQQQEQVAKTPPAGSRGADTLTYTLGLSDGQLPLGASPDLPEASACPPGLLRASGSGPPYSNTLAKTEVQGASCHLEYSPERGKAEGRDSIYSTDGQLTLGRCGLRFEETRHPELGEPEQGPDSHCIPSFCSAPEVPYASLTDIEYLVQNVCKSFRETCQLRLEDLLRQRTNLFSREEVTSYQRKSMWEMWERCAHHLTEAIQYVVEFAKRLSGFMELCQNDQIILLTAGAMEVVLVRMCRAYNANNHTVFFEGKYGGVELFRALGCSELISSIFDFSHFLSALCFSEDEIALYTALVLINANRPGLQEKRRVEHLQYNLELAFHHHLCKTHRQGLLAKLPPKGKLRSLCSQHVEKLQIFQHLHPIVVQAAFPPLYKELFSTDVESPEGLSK
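Schneider cells (Drosophila), stable Gal4 DBD–ROR gamma + UAS-luc; 1 hr cmpd preincubation; Cu2+ induction 700 uM final; 20 hr ambient; luminescence.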
LDHA inh: LDHA (human) enzyme inhibition | P00338 | purified LDHA, NADH/diaphorase-resazurin fluorescence; stronger effect = lower value | activity change, % (values are at about 110 or 230 µM) | actives 0.15% (n = 480,000) | AID 1347041; in the data active means activity change below about -30%; inconclusive means mostly about -25% to -30%;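 further: plate controls were DMSO wells for no effect and wells without enzyme for full effect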
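Enzyme activity of human lactate dehydrogenase 5 (2 nM; 0.06 mM NADH, 0.2 mM pyruvate, 5 min, RT) is measured via a resazurin/diaphorase fluorescence readout of residual NADH.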
IL-1B inflam inh: blocks inflammasome-driven IL-1 beta release. THP-1 LPS/ATP IL-1B secretion, AlphaLISA, 16 h; stronger effect = lower value. activity change, % at 57.5 µM. actives 4.7% (n = 360,000); in the data active means activity change below about -50%; inconclusive means mostly about -30% to -49%
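Secreted IL-1B measured by AlphaLISA bead assay after 16 h compound exposure of THP-1 cells; compounds (final up to 57.5 uM) added 1 h before LPS (250 ng/mL) and ATP (1.25 mM) stimulation; lower signal means less secretion.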
An asterisk follows results filed as active; ? = inconclusive; / = not tested or not shown; [ ] = remark or other dose. Unless noted, the call rests on the fitted dose curve; in most records, active means well fitted curve in the direction sought with a large enough effect; inconclusive means small, poorly fitted or top-dose-only effect, or another doubt; inactive means no such curve, though single readings can be large; an effect the other way counts as inactive or inconclusive. Unless noted, on the % scale 0 is the no-effect control and ±100 the full control effect.

SMILES	DT40 TDP1 no CPT	DT40 TDP1 CPT	VP16 counter	RORg inh	LDHA inh	IL-1B inflam inh
COc1cccc(NC(=O)NC2CCN(CC(=O)Nc3ccccc3[N+](=O)[O-])CC2)c1	?	?	-8%	?	-6	-20
CCOc1ccc(NC(=O)c2ccc(F)c(S(=O)(=O)N3CCN(c4ccccn4)CC3)c2)cc1	16µM*	?	?	34%	-4	-6
Cc1nc(N)sc1-c1csc(Nc2cccc(O)c2)n1	?	?	3%	-24%	10	-25
CCOC(=O)/C(C#N)=C/c1cc2ccccc2nc1Cl	4µM*	2.8µM*	1%	-22%	1	56
CC(=O)c1ccc(S(=O)(=O)N2CCN(CC(=O)NC(=O)NC3CCCCC3)CC2)cc1	?	-24%	/	/	-3	-9
Cc1cc(OC(C)C)c2c(-c3ccccc3)cc(=O)oc2c1	?	23µM*	-4%	5%	-3	44
FC(F)(F)c1ccc(/C=N/Nc2ccc(Cl)cc2)cc1	/	/	/	/	-1	/
COC(=O)c1cc(C(=O)OC)cc(-c2ccc(C=O)o2)c1	/	/	/	/	-7	/
N#CC(=C(O)COC(=O)CCCNC(=O)c1ccc(Cl)cc1)c1nc2ccccc2[nH]1	-18%	?	/	/	2	-97*
COc1cc(-c2cccc([C@H]3[C@@H]4C=CC[C@@H](C)[C@@H]4C(=O)N3Cc3ccccc3)c2)cc(OC)c1OC	7.3µM*	8.2µM*	1%	-2%	3	?
O=C(c1ccco1)N1CCN(C(=O)N2c3ccccc3Sc3ccccc32)CC1	0.63µM*	0.23µM*	?	39%	-4	21
Cc1ccc[n+](/C(=C\C(=C=[N-])C#N)C(=O)c2ccc(Cl)cc2)c1	-12%	8%	?	18µM*	-3	7
O=S(=O)(Nc1ccc2oc(-c3ccc(Cl)cc3)nc2c1)c1ccccc1	/	/	/	/	0	/
COc1cc(C(=O)N2CCN(c3ncnc4sc(C)c(C)c34)CC2)cc(OC)c1OC	?	?	4µM*	?	-6	-19
COc1ccccc1N1CCN(C(=O)c2cc(C(=O)N3CCN(c4ccccc4OC)CC3)cc([N+](=O)[O-])c2)CC1	0%	9%	-6%	-18%	-7	18
COc1cc(NC(=S)N2CCN(C(c3ccccc3)c3ccccc3)CC2)cc(OC)c1	-28%	?	0%[0.365 µM]	4.5µM*	-4	?
CCOC(=O)Cn1nnc2c(sc3nc4c(c(-c5ccccc5)c32)CCC4)c1=O	16µM*	21µM*	-2%	1%	-7	-4
Cc1ccc(CCNc2ncnc3onc(-c4ccc(Cl)cc4)c23)cc1	26µM*	?	/	/	6	/
CCc1ccccc1NC(=O)CN(C)C(=O)c1cc(C2CC2)nc2c1cnn2C(C)C	-4%	-24%	/	/	1	-5
Cc1cc(C)cc(N2CC(c3nc(-c4cccnc4)no3)CC2=O)c1 (configuration not stated)	/	/	/	/	-2	/
COc1ccc(/C=C/C(=O)c2ccc(O)cc2)cc1	?	-3%	7.1µM*	2.5µM*	-5	-80*
Cc1cccc(NC(=O)c2ccc(N(C)C3CCCCC3)c([N+](=O)[O-])c2)n1	16µM*	21µM*	?	8%	-3	?
Cc1ccc(S(=O)(=O)CCC(=O)N2CCN(c3ccc([N+](=O)[O-])cc3)CC2)cc1	10µM*	18µM*	?	?	-2	-13
Cc1sc(N/N=C/C=C/c2ccccc2)nc1-c1ccccc1	?	?	?	3.5µM*	1	-20
CCCCCCCNC(=O)CCC(=O)NCCC	/	/	/	/	1	/
SMILES	DT40 TDP1 no CPT	DT40 TDP1 CPT	VP16 counter	RORg inh	LDHA inh	IL-1B inflam inh
CC(C)c1ccccc1OCC(=O)Nc1cc(S(=O)(=O)N2CCOCC2)ccc1N1CCCC1	15µM*	?	/	/	-3	-56*
CC(Sc1ccc2ccccc2n1)C(=O)NC1CC1 (configuration not stated)	/	/	/	/	4	/
O=C(CN1C(=O)C2CC=CCC2C1=O)Nc1nc(-c2ccc(F)c(F)c2)cs1 (configuration not stated)	21µM*	?	/	/	1	-6
O=C1c2cccc3c(N4CCCCC4)ccc(c23)C(=O)N1c1ccc(O)cc1	23µM*	?	-1%	2%	0	-4
CCOC(=O)C1=C(CN(Cc2ccco2)C2CCCC2)NC(=O)NC1c1ccc(C)cc1 (configuration not stated)	/	/	/	/	12	/
Cc1cc2c(cc1C)N[C@]1(C[C@H]3CCC(=O)N4CC[C@@H](C1)[C@@H]34)C(=Nc1ccccc1C)N2	?	-81%	/	/	/	/
Cn1c(=O)c2[nH]c(Cc3cccc(O)c3)nc2n(C)c1=O	?	-9%	/	/	3	10
COc1cc2c(cc1OC)C(c1ccc(C)cc1)NC(=O)C2 (configuration not stated)	1%	-11%	6%	-22%	3	-61*
COC(=O)[C@@]1(Cc2ccc(OC)cc2)[C@H]2c3cc(C(=O)N(C)C)n(Cc4ccc(OC(F)(F)F)cc4)c3C[C@H]2CN1C(=O)c1ccccc1	21µM*	21µM*	-11%	?	1	-62*
COc1ccc2c(CNCCc3ccc(SC)cc3)c(C(=O)O)n(Cc3ccc(F)cc3)c2c1	12µM*	16µM*	/	/	2	/
O=C(Nc1cc(Cl)cc(Cl)c1)c1ccc(F)c(S(=O)(=O)N2CCc3ccccc32)c1	9.2µM*	5.8µM*	/	/	-5	/
COc1cccc(C(=O)NC2CCNCC2)c1	17%	-6%	4%	-1%	-3	-15
COc1cc([N+](=O)[O-])c(OC)cc1SCc1n[nH]c(=S)n1-c1ccc(C)cc1	-6%	14%	-11%	2.2µM*	-5	33
COCCn1c(=O)cnc2cnc(Oc3cccc(Cl)c3)nc21	-6%	-4%	5%	24%	/	/
Cc1c(C(=O)NCc2ccc3c(c2)OCO3)sc2nc(-c3ccc(F)cc3)cn12	16µM*	?	-1%	-21%	-4	-17
CCSc1nnc(NC(=O)[C@@H](NC(=O)c2cccc(C)c2)C(C)C)s1	-18%	-13%	-1%	32%	0	19
